Where a name gives a salt, the structure may show the parent alone.
Columns and labels:
Assay in all cases: thermal shift delta Tm vs DMSO control; higher = stronger stabilization (binding)
Details in all cases: 12.5 µM; protein concentration 2 µM
LOC_OS01G57100-cb003 = tested on: LOC_OS01G57100-cb003
Procedure, shortened: (§1)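 Rice kinase domain constructs, made in E. coli and purified, were placed in 96-well plates at 2 μM in 19.5 μl of 100 mM potassium phosphate pH 7.5, 150 mM NaCl, 10% glycerol and 5 × SYPRO Orange, with compound in DMSO. A temperature ramp from 25°C to 95°C at 0.05°C/s was used for differential scanning fluorimetry. The melting temperature shift is a triplicate mean compared with DMSO-only protein, derived from Boltzmann fits.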

LOC_OS01G60330-cb001 = tested on: LOC_OS01G60330-cb001
Procedure, shortened: as §1

LOC_OS01G60700-cb002 = tested on: LOC_OS01G60700-cb002
Procedure, shortened: as §1

LOC_OS01G63280-cb003 = tested on: LOC_OS01G63280-cb003
Procedure, shortened: as §1

LOC_OS01G67340-cb003 = tested on: LOC_OS01G67340-cb003
Procedure, shortened: as §1

LOC_OS01G70970-cb002 = tested on: LOC_OS01G70970-cb002
Procedure, shortened: as §1

LOC_OS02G07810-cb001 = tested on: LOC_OS02G07810-cb001
Procedure, shortened: as §1

LOC_OS02G08530-cb003 = tested on: LOC_OS02G08530-cb003
Procedure, shortened: as §1

LOC_OS02G14120-cb001 = tested on: LOC_OS02G14120-cb001
Procedure, shortened: as §1

LOC_OS02G17970-cb001 = tested on: LOC_OS02G17970-cb001
Procedure, shortened: as §1

LOC_OS02G45750-cb003 = tested on: LOC_OS02G45750-cb003
Procedure, shortened: as §1

LOC_OS02G54510-cb004 = tested on: LOC_OS02G54510-cb004
Procedure, shortened: as §1

LOC_OS03G04050-cb001 = tested on: LOC_OS03G04050-cb001
Procedure, shortened: as §1

LOC_OS03G12390-cb001 = tested on: LOC_OS03G12390-cb001
Procedure, shortened: as §1

LOC_OS03G27990-cb004 = tested on: LOC_OS03G27990-cb004
Procedure, shortened: as §1

LOC_OS03G50450-cb001 = tested on: LOC_OS03G50450-cb001
Procedure, shortened: as §1

LOC_OS03G50810-cb003 = tested on: LOC_OS03G50810-cb003
Procedure, shortened: as §1

LOC_OS04G35114-cb001 = tested on: LOC_OS04G35114-cb001
Procedure, shortened: as §1

LOC_OS04G38480-cb003 = tested on: T1, LOC_OS04G38480-cb003
T1 sequence (whole entry): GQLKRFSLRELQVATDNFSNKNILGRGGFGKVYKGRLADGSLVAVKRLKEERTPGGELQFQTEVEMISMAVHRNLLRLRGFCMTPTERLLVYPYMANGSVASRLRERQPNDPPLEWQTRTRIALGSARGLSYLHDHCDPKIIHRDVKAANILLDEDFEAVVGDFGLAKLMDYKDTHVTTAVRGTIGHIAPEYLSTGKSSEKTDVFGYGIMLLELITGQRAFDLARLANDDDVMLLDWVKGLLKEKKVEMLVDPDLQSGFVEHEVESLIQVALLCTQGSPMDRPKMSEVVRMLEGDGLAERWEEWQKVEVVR
Procedure, shortened: as §1

LOC_OS04G41100-cb001 = tested on: T2, LOC_OS04G41100-cb001
T2 sequence (whole entry): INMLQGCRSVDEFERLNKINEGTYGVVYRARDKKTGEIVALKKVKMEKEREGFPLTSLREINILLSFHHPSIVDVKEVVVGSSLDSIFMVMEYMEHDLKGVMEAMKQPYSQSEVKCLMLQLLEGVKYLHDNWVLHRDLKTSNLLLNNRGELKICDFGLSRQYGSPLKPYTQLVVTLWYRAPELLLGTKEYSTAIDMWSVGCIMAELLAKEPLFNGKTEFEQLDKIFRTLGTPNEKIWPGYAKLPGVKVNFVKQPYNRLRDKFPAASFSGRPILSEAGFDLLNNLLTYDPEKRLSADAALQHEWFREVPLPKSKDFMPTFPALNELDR
Procedure, shortened: as §1
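Note: purified Escherichia coli-expressed rice kinase domain construct.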

| Structure (SMILES) | thermal shift delta Tm (LOC_OS01G57100-cb003) | thermal shift delta Tm (LOC_OS01G60330-cb001) | thermal shift delta Tm (LOC_OS01G60700-cb002) | thermal shift delta Tm (LOC_OS01G63280-cb003) | thermal shift delta Tm (LOC_OS01G67340-cb003) | thermal shift delta Tm (LOC_OS01G70970-cb002) | thermal shift delta Tm (LOC_OS02G07810-cb001) | thermal shift delta Tm (LOC_OS02G08530-cb003) | thermal shift delta Tm (LOC_OS02G14120-cb001) | thermal shift delta Tm (LOC_OS02G17970-cb001) | thermal shift delta Tm (LOC_OS02G45750-cb003) | thermal shift delta Tm (LOC_OS02G54510-cb004) | thermal shift delta Tm (LOC_OS03G04050-cb001) | thermal shift delta Tm (LOC_OS03G12390-cb001) | thermal shift delta Tm (LOC_OS03G27990-cb004) | thermal shift delta Tm (LOC_OS03G50450-cb001) | thermal shift delta Tm (LOC_OS03G50810-cb003) | thermal shift delta Tm (LOC_OS04G35114-cb001) | thermal shift delta Tm (LOC_OS04G38480-cb003) | thermal shift delta Tm (LOC_OS04G41100-cb001) |
| --- | --- | --- | --- | --- | --- | --- | --- | --- | --- | --- | --- | --- | --- | --- | --- | --- | --- | --- | --- | --- |
| CCN(CC)CCCC(C)Nc1ccnc2cc(Cl)ccc12 (stereo not given) [Chloroquine Phosphate] | 0.41 °C | 0.19 °C | 0.9 °C | -0.08 °C | 0.32 °C | -0.07 °C | 0.25 °C | 0.31 °C | 0.87 °C | -0.06 °C | 0.61 °C | 0.18 °C | 0.45 °C | 0 °C | 0.19 °C | 0.25 °C | 0.19 °C | 0.59 °C | 2.48 °C | 0.64 °C |
| N#CC[C@H](C1CCCC1)n1cc(-c2ncnc3[nH]ccc23)cn1 | 0.48 °C | 1.16 °C | 0.62 °C | 0.56 °C | 0.07 °C | 0.28 °C | 1.11 °C | 1.14 °C | 3.58 °C | 0.47 °C | 0.42 °C | 1.39 °C | 0.15 °C | 2.16 °C | 0.41 °C | 0.17 °C | 0.46 °C | 0.65 °C | 1.14 °C | 0.66 °C |
| CC#CC(=O)N1CC[C@@H](n2c(=O)n(-c3ccc(Oc4ccccc4)cc3)c3c(N)ncnc32)C1 [ONO-4059 (GS-4059) hydrochloride] | 0.49 °C | 0.71 °C | 0.99 °C | -0.08 °C | 0.27 °C | 0.11 °C | 0.05 °C | 0.27 °C | 0.04 °C | 0.51 °C | 0.78 °C | 0.65 °C | 0.51 °C | -0.67 °C | 0.44 °C | 0.4 °C | 0.3 °C | 0.12 °C | 0.62 °C | 0.03 °C |
| COc1ccc([C@@H]2OC[C@H]3[C@@H]2CO[C@@H]3c2ccc(O[C@@H]3O[C@H](CO)[C@@H](O)[C@H](O)[C@H]3O)c(OC)c2)cc1OC [Forsythin] | 0.47 °C | -0.03 °C | -0.08 °C | -0.19 °C | 0.01 °C | 0.21 °C | -0.9 °C | 0.57 °C | 0.19 °C | -0.6 °C | 0.82 °C | -0.05 °C | 0.35 °C | 0.34 °C | 0.18 °C | 0.11 °C | 0.2 °C | -0.23 °C | -0.32 °C | -0.14 °C |
| O=C(Nc1cccc(Nc2ncc(Br)c(NCCc3cnc[nH]3)n2)c1)N1CCCC1 | 1.45 °C | 12.3 °C | 0.44 °C | 0.73 °C | 2 °C | 9.39 °C | 0.15 °C | 2.7 °C | 10.6 °C | 0.3 °C | 9.57 °C | 1.18 °C | 0.77 °C | 2.81 °C | 1.73 °C | 6.39 °C | 5.57 °C | 5.16 °C | 2.86 °C | 2.52 °C |
| C=C(C)[C@@H]1CC[C@]2(C)CC[C@]3(C)[C@H](CC[C@@H]4[C@@]5(C)CC[C@H](O)C(C)(C)[C@@H]5CC[C@]43C)[C@@H]12 [Lupeol] | 0.67 °C | -0.59 °C | 0.65 °C | 0.13 °C | 0.51 °C | -0.32 °C | 1 °C | 0.21 °C | -0.18 °C | -0.66 °C | 1.07 °C | 0.49 °C | 0.67 °C | 0.01 °C | 0.18 °C | 0.36 °C | 0.4 °C | 1.24 °C | 3.02 °C | 0.47 °C |
| Cc1c(C(=O)N2CCOc3ccc(-c4ccc(N)nc4)cc3C2)ccc(S(C)(=O)=O)c1F | -0.07 °C | 0.34 °C | 0.98 °C | 0.62 °C | 0.21 °C | 0.48 °C | -0.03 °C | 0.91 °C | 0.74 °C | 0.12 °C | 0.79 °C | 0.21 °C | 0.5 °C | 0.38 °C | 0.27 °C | 0.12 °C | 0.24 °C | 0.73 °C | 0.22 °C | 0.43 °C |
| CCc1nc(C(N)=O)c(Nc2ccc(N3CCC(N4CCN(C)CC4)CC3)c(OC)c2)nc1NC1CCOCC1 [Gilteritinib (ASP2215)] | 4.25 °C | 11.5 °C | 1.96 °C | 1.07 °C | 4.03 °C | 5.09 °C | 1.35 °C | 5.51 °C | 13.1 °C | 1.65 °C | 9.25 °C | 3.16 °C | 0.4 °C | 9.74 °C | 8.74 °C | 5.63 °C | 8.56 °C | 11.4 °C | 6.15 °C | 0.57 °C |
| COc1cc2ccc(=O)oc2cc1O [Scopoletin] | 0.91 °C | 0.02 °C | -0.06 °C | -0.04 °C | -0.05 °C | 0.41 °C | -1.02 °C | 0.39 °C | 0.77 °C | 1.18 °C | 0.7 °C | 0.13 °C | 0.44 °C | 0.02 °C | 0.3 °C | 0.69 °C | 0.22 °C | 0.41 °C | 0.05 °C | 0.47 °C |
| COC(=O)Nc1ccc(-c2nc(N3CCOCC3)c3cnn(C4CCN(C(=O)OC)CC4)c3n2)cc1 | 2.22 °C | 0.77 °C | 0.54 °C | 0.41 °C | 0.13 °C | 0.2 °C | 0.91 °C | 0.58 °C | -0.24 °C | 0.43 °C | 0 °C | -0.07 °C | 0.1 °C | 0.08 °C | -0.05 °C | 0.08 °C | 0.17 °C | 0.06 °C | 0.81 °C | 0.47 °C |
| CNC(=O)c1cccc(-c2ccc3c(N4CCOC[C@@H]4C)nc(N4CCOC[C@@H]4C)nc3n2)c1 [Vistusertib (AZD2014)] | 0.66 °C | 0.59 °C | 0.1 °C | 0.16 °C | 0.54 °C | 0.23 °C | 0.11 °C | 1.58 °C | 0 °C | -0.08 °C | 0.21 °C | 0.04 °C | 0.18 °C | -0.33 °C | 0.11 °C | 0.09 °C | 0.06 °C | -0.19 °C | 0.96 °C | 0.11 °C |
| Cc1cc(Nc2ncnc3ccc(NC4=NC(C)(C)CO4)cc23)ccc1Oc1ccn2ncnc2c1 [Irbinitinib (ARRY-380, ONT-380)] | 1.92 °C | 0.15 °C | -0.86 °C | -1.49 °C | -1.04 °C | -0.85 °C | -0.86 °C | 0.22 °C | 0.7 °C | 0.09 °C | 0 °C | 0.14 °C | 0.65 °C | -3.39 °C | -0.73 °C | -0.45 °C | -0.83 °C | -1.83 °C | 0.82 °C | 0.49 °C |

— the supplement of paper PMC9694430
